According to the supplement of paper PMC6555819:

Assays:
Assay in all cases: PBM binding z-score (relative to random genomic background probes); higher = stronger binding; sequences stand for … in GC…GCGATTGACAGCGTAGAATGAAGG
[1] = tested on: PPARg:RXRa DBDmut IVT, anti-RXR (DBD mutation: RXRa K156A/R161A, NR concentration 270 nM, RXRa partner concentration 90 nM)
Method in brief: (§1)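 Each nuclear receptor dimer, without ligand, was incubated for 1 h on custom Agilent 4×180K protein-binding microarrays. Binding was detected with antibodies against each partner (one per run), and scanned fluorescence was regression-normalized. The binding z-scores are referenced to random human genomic background probes.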

[2] = tested on: PPARg:RXRa IVT, anti-PPARg (NR concentration 270 nM, RXRa partner concentration 90 nM)
Method in brief: as §1

[3] = tested on: PPARg DBDmut:RXRa IVT, anti-PPARg (DBD mutation: PPARg1 K132A/R137A, NR concentration 270 nM, RXRa partner concentration 90 nM)
Method in brief: as §1

[4] = tested on: PPARg DBDmut IVT, anti-PPARg (DBD mutation: PPARg1 K132A/R137A, NR concentration 270 nM)
Method in brief: as §1

[5] = tested on: PPARg homodimer (NR concentration 180 nM)
Method in brief: as §1

[6] = tested on: PXR:RXRa (NR concentration 270 nM, RXRa partner concentration 90 nM)
Method in brief: as §1

[7] = tested on: PXR homodimer (NR concentration 270 nM)
Method in brief: as §1

[8] = tested on: RARa:RXR (NR concentration 270 nM, RXRa partner concentration 90 nM)
Method in brief: as §1

[9] = tested on: RARa homodimer (NR concentration 270 nM)
Method in brief: as §1

[10] = tested on: RARb:RXRa (NR concentration 270 nM, RXRa partner concentration 90 nM)
Method in brief: as §1

Sequence	PBM binding z-score [1]	PBM binding z-score [2]	PBM binding z-score [3]	PBM binding z-score [4]	PBM binding z-score [5]	PBM binding z-score [6]	PBM binding z-score [7]	PBM binding z-score [8]	PBM binding z-score [9]	PBM binding z-score [10]
GCAGACAGGTGAAACGCAGGTCACTCAGGGTGGC	0.839	1.6	-0.584	-0.0986	1.32	2.65	-0.357	3.45	-0.516	2.44
GCAGACAGGTGAAACGCAGGTAACTCACGGTGGC	1.05	0.811	0.104	-0.094	-0.18	-0.51	-0.98	0.0228	-0.454	0.558
ATCTCTATGTAAAGTTCAGTGAAAGATCGATAGA	-0.231	0.863	0.912	1.04	1.11	1.92	2.03	1.18	1.46	2.55
TCTTGTAGATCAGCCGGTTAAGAAAGCTGGCCAA	1.7	-0.0533	-0.491	0.198	-0.81	-0.0108	-0.447	0.0162	-0.458	-0.316
ATCTCTAGGTAAGACTCACTTCAGTGAAGAACGC	1.59	1.19	0.772	1.01	0.77	-0.228	0.171	-0.265	0.334	-0.0456
TCTGTTAGGTCAGTTGGTCAGCTAACGAGCTGCC	2.15	3.2	2.86	2.08	1.91	0.988	0.313	1.29	0.814	3.71
ATCGAAAGGTCGAGGTGAGGATAGAGAAAGGGAA	0.551	2.41	1.29	0.836	1.63	2.46	0.644	3.16	0.718	4.06
CGTCCAAGCTCATAGGAGGTCAGTGAAGACAGAT	0.199	0.722	-0.21	-0.262	1.08	1.59	0.494	1.79	0.761	2.03
CATTACGGGTCACTCCAGGTTATAGCATCGGAGT	3.99	4.96	1.72	1.65	2.09	5.11	0.705	3.78	0.9	3.97
CTACCAAGATGAACAAGGTCGTTGATTACTATTC	0.459	0.305	0.173	0.136	0.792	1.53	1.73	1.45	1.7	0.656
TCTAGCAGGCCAGAGGCTCACTCAAGAGGTACGG	0.411	-0.442	-1.19	-2.42	-1.71	-0.83	-1.3	-0.758	-1.3	-0.419
TCTCGGAGGACACGAAGTTCAGAGCTTTCCAGAG	1.43	-0.00253	-0.707	-1.05	-0.195	1.39	2.87	0.555	-0.518	2.36
TTACGAAGGTGAAGGTCGTTGATCCCTCTGTAGA	1.43	2.62	0.0113	-0.332	0.462	1.58	-0.113	1.68	-0.46	2.23
CGTCAAGGTTCAAGGTAACGTAACAGAAAGCAGC	-0.0787	0.903	-0.883	-0.847	1.12	1.87	0.422	2.3	-0.0336	3.24
CAAACTAGGTCAAGCGGTCAAAGTCCGCTTCCCG	8.54	8.61	4.37	1.14	3.03	2.21	0.102	3.33	0.747	4.62
CCTTACGGGTCAAGGTTCTAGCACGGGTGGTACG	1.5	3.25	0.0121	-0.395	2.56	2.98	-0.35	3.97	0.251	4.05
